Experimental findings from PubChem BioAssay (NCATS) are described below.

In assay [1] the target is Catechol O-methyltransferase (Homo sapiens) (UniProt P21964). The assay can be described thus: Confirmatory Screen for Target Class Profiling of Small Molecule Inhibitors of Methyltransferases (AID 1745852; calls by dose curve; note: potency is the fitted concentration of half-maximal effect; for activity change, negative = inhibition: % is set by controls: 0 for no effect and ±100 for the full control effect). The following applies: MTase-Glo luminescence, SAH detection, recombinant enzyme; measured here: COMT max response; stronger effect = lower value.
Assay [2] has as its target Guanidinoacetate N-methyltransferase (Homo sapiens) (UniProt Q14353). The assay is described as above. The conditions noted are these: MTase-Glo luminescence, SAH detection, recombinant enzyme; activity change, negative = inhibition: at 57.3 µM (top of the series) unless noted; series mostly up to 57.3 µM.
The target of assay [3] is Nicotinamide N-methyltransferase (Homo sapiens) (UniProt P40261). Described as above. The following applies: MTase-Glo luminescence, SAH detection, recombinant enzyme; measured here: NNMT max response; stronger effect = lower value.
The target in assay [4] is Phenylethanolamine N-methyltransferase (Homo sapiens) (UniProt P11086). Described as above. The conditions noted are these: MTase-Glo luminescence, SAH detection, recombinant enzyme; measured here: PNMT max response; stronger effect = lower value.
Assay [5] has as its target Rap guanine nucleotide exchange factor 3 (Homo sapiens) (UniProt O95398). The assay can be described thus: Confirmatory qHTS for agonist of cAMP-regulated guanine nucleotide exchange factor 3 (EPAC1) (AID 1645881).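 Note: EPAC1 catalysed release of BODIPY-GDP from Rap1B seen as fluorescence loss; nearly all actives have a fitted effect of over 75% in size.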 The conditions noted are these: EPAC1 Rap1B BODIPY-GDP exchange fluorescence, 100% = cAMP control response; series mostly up to 154 µM. Background: qHTS replaces the single test concentration by a dilution series.

Assay [6] deals with Rap guanine nucleotide exchange factor 4 (Homo sapiens) (UniProt Q8WZA2). Put plainly: Confirmatory qHTS for agonist of cAMP-regulated guanine nucleotide exchange factor 4 (EPAC2) (AID 1645884).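 Note: nucleotide exchange releases bodipy-GDP from Rap1 and this lowers its fluorescence; % is set by controls: 0 for no effect and ±100 for the full control effect; nearly all actives have a fitted effect of over 65% in size.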 The following applies: EPAC2 GEF activity, Rap1B-BODIPY-GDP fluorescence, percent relative to cAMP agonist control; series mostly up to 154 µM.
For assay [7] the target is unchanged. Put plainly: Confirmatory qHTS for antagonist of cAMP-regulated guanine nucleotide exchange factor 4 (EPAC2) (AID 1645885). Note: nearly all actives have a fitted effect of over 25% in size. Note: potency is the fitted concentration of half-maximal effect. The conditions noted are these: EPAC2 Rap1B-BODIPY-GDP exchange fluorescence, biochemical; series mostly up to 114 µM.
Assay [8] addresses Rap guanine nucleotide exchange factor 3 (Homo sapiens) (UniProt O95398). Put plainly: Counterscreen qHTS for antagonist of cAMP-regulated guanine nucleotide exchange factor 3 (EPAC1) (AID 1645888).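 Note: fluorescence loss as bound BODIPY-GDP is released from Rap1B; % of control where 0% means no effect.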 The following applies: Rap1B-BODIPY-GDP nucleotide exchange, fluorescence; series mostly up to 154 µM. A digest of the protocol:
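Rap1B–BODIPY-GDP (250 nM) with 50 uM GDP; compounds pin-transferred to 9.74 nM–152 uM final (activator) or from 7.32 nM upwards (inhibitor). Fluorescence Ex/Em 480/540 nm read at 5 and 30 min, then after adding cAMP or buffer, at room temperature.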

Assay [9] has the same target. Put plainly: Confirmatory qHTS for antagonist of cAMP-regulated guanine nucleotide exchange factor 3 (EPAC1) (AID 1645880). Note: potency is the fitted concentration of half-maximal effect; nearly all actives have a fitted effect of over 55% in size. The conditions noted are these: EPAC1 Rap1B-BODIPY-GDP exchange, fluorescence. Put shortly: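 Nucleotide exchange uses 100 nM EPAC1, 250 nM RAP1B-BODIPY-GDP and 50 uM GDP, with compounds in a concentration-titration series. After 5 min at room temperature, fluorescence (480 nm ex/540 nm em) is read every 5 min for 30 min. Data are normalized to control ATA and DMSO.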

A short description of assay [10]: NCATS anti-infectives library activity on HEK293 viability as a counter-qHTS vs the C. elegans viability qHTS (AID 1745854).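 Note: HEK293 cells exposed to compounds for 24 hr before the viability read; % is set by controls: 0 for no effect and ±100 for the full control effect.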 The following applies: HEK293 viability counter-screen; series mostly up to 41.8 µM. Put shortly: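 Cytotoxicity in human HEK293 cells is measured by ATP-dependent CellTiter-Glo luminescence following a 24 hr incubation with titrated library compounds at 37C. Top final concentration is 41.7 uM.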

Where “and” joins values, the source holds several entries; their conditions need not be identical. Equal values may be shown once. Inconclusive results are not listed. Calls of active or inactive are those of the source. Unless noted, calls come from the whole dose curve; as a rule, active = well fitted curve in the direction sought with a large enough effect; inconclusive = small, poorly fitted or top-dose-only effect, or another doubt; inactive = no such curve, though single readings can be large; an effect the other way counts as inactive or inconclusive.

Chain of Rap guanine nucleotide exchange factor 4 (Homo sapiens) (Q8WZA2 whole entry, looked up): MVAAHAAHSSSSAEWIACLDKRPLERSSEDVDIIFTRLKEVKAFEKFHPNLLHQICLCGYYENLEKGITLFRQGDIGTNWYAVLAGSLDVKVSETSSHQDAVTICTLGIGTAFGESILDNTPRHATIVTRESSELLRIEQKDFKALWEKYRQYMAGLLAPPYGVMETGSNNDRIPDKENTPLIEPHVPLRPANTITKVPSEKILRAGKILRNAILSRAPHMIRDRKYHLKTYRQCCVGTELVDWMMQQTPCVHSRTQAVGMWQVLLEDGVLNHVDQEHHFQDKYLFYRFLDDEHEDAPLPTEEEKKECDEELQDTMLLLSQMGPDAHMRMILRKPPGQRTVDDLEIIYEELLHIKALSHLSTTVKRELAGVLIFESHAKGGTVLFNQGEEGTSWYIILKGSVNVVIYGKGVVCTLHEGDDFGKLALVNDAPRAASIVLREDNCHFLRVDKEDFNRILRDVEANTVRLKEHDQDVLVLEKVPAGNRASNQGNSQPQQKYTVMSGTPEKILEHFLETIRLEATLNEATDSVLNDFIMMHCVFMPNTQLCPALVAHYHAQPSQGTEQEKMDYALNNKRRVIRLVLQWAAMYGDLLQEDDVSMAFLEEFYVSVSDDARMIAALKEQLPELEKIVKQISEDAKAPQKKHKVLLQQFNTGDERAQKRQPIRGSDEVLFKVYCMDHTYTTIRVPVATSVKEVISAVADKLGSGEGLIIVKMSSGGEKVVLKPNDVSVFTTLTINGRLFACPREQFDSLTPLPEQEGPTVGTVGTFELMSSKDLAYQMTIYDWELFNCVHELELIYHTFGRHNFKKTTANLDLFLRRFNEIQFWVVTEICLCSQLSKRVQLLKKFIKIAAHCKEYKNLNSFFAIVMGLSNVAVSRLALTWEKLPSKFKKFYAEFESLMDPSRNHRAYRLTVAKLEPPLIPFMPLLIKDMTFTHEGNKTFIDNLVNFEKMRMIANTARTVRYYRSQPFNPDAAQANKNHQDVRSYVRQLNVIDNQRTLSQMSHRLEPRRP
Chain of Phenylethanolamine N-methyltransferase (Homo sapiens) (P11086 whole entry, looked up): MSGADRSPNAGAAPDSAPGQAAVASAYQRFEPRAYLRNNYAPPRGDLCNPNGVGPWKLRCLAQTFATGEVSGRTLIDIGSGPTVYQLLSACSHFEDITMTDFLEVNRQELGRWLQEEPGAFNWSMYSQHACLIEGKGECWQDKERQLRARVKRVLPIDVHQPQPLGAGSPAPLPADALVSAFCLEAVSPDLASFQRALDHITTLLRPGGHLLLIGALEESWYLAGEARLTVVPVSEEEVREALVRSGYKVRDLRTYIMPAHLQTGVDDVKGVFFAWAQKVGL
Chain of Rap guanine nucleotide exchange factor 3 (Homo sapiens) (O95398 whole entry, looked up): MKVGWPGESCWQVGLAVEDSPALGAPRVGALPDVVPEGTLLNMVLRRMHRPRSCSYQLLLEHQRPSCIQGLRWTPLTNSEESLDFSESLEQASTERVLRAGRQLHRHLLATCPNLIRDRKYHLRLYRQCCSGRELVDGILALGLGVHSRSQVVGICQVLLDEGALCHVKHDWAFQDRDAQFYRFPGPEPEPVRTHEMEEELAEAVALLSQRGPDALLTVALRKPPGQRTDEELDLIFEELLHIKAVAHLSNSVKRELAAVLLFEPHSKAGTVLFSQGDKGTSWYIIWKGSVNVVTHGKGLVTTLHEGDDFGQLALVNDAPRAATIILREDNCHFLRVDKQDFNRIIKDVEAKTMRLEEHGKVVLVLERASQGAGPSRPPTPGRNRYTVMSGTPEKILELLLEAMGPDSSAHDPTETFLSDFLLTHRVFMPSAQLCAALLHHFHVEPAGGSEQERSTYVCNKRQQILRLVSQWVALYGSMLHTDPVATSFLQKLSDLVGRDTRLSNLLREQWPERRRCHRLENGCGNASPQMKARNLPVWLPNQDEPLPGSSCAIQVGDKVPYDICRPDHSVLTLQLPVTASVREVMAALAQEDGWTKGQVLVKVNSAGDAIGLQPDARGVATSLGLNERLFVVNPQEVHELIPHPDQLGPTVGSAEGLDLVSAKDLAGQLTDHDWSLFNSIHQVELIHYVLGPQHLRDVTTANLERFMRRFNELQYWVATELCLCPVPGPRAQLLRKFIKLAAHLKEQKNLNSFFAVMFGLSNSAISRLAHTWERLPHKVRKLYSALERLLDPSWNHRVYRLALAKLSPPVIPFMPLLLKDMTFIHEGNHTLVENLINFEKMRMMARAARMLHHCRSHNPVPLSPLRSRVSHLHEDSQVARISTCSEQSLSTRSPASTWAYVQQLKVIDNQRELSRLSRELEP
Chain of Nicotinamide N-methyltransferase (Homo sapiens) (P40261 whole entry, looked up): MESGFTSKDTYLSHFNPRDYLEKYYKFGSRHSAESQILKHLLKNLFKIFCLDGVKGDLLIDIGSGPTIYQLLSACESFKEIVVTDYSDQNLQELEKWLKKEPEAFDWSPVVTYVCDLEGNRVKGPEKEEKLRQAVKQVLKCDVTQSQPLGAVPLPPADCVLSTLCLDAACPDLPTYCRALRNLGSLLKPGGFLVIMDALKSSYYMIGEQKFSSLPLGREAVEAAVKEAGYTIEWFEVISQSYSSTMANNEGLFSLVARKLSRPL
Chain of Catechol O-methyltransferase (Homo sapiens) (P21964 whole entry, looked up): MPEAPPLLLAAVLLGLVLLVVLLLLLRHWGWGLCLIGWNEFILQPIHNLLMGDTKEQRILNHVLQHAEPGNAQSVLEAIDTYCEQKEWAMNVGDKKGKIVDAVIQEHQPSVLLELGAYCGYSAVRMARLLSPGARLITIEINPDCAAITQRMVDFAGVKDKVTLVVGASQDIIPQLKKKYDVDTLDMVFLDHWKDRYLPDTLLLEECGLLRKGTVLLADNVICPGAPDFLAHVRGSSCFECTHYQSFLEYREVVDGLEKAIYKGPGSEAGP

With `COc1cc(C2Oc3c(OC)cc(CCCO[C@@H]4O[C@H](CO)[C@@H](O)[C@H](O)[C@H]4O)cc3C2CO)ccc1O` (stereo not given in full), the activity in assay [1] was -72%; in assay [3], 0%; in assay [4], 4.57%. Also, the activity change, negative = inhibition in [2] was determined as 2.87% [at 29.8 µM].

For `CC(C)(O)/C=C1/C(=O)C(C)(C)C(=O)C(C)(C)C1(O)O[C@@H]1O[C@H](COC(=O)c2cc(O)c(O)c(O)c2)[C@@H](O)[C@H](O)[C@H]1O` (stereo not given in full), the activity was -56.9% in assay [1], -1.53% in [3] and -0.785% in [4]. The activity change, negative = inhibition in [2] is -2.31% [at 19.1 µM].

On to `COc1ccc(/C=C/C(=O)O[C@@H]2[C@@H](OC(C)=O)[C@@H](OC(C)=O)[C@H](O[C@H]3[C@@H]4C=CO[C@@H](O[C@@H]5O[C@H](CO)[C@@H](O)[C@H](O)[C@H]5O)[C@@H]4[C@@]4(CO)O[C@@H]34)O[C@H]2C)cc1O`, for which the results for the activity in [1], in assay [3] and in assay [4] were -68.6%, -11.7% and -9.65%, respectively. Moreover, in assay [2], the activity change, negative = inhibition was -5.06% [at 19.1 µM].

In the case of `CC1(C)CC[C@]2(C(=O)O[C@@H]3O[C@H](CO)[C@@H](O)[C@H](O)[C@H]3O)CC[C@]3(C)C(=CCC4[C@@]5(C)C[C@@H](O)[C@H](O)C(CO)(CO)C5CC[C@]43C)C2[C@@H]1O` (stereo not given in full), the results for the activity in [1], in assay [3] and in [4] were -77.5%, 0% and 4.05%, respectively. The activity change, negative = inhibition in assay [2] came to 0% [at 19.1 µM].

`CC(C)(C)NC(=O)[C@@H]1C[C@@H]2CCCC[C@@H]2CN1C[C@@H](O)[C@H](Cc1ccccc1)NC(=O)[C@H](CC(N)=O)NC(=O)c1ccc2ccccc2n1`: the outcome in [5], in assay [6] and in assay [8] was “inactive” in each case. Also, the Potency result in assay [7] is “inactive”.

As to `C=C[C@](C)(CC/C=C(\C)C(=O)O)O[C@@H]1OC[C@H](O)[C@H](O)[C@H]1O`, the activity in [1] was -82.9%; in assay [3], -0.767%; in assay [4] it was 0.753%. The activity change, negative = inhibition in assay [2] is -1.98%.

`COCCN(C)Cc1ccc2nc3sc(C(=O)N(C)C4CCCCC4)cn3c2c1`: the activity in assay [1] was -4.7%; in [3], 1.46%; in [4], -2.94%. In addition, the activity change, negative = inhibition in [2] stood at 0%.

Take `CCOc1ccc(-c2ccc(Cn3c(CC(C)(C)C(=O)O)c(SC(C)(C)C)c4cc(OCc5ccc(C)cn5)ccc43)cc2)cn1`: the activity in assay [1] is -2.5% and 0.78%; in assay [3] it was -21.6% and -9.46%; in [4], -31.2% and -7.43%. Also, the Potency entry in [2] is “inactive”. Moreover, the activity change, negative = inhibition in assay [2] is -0.671%.

`CCCCC(CC)COC(=O)CC(C(=O)OCC(CC)CCCC)S(=O)(=O)O` (stereo not given): the Potency was 35.2 µM (active) and 9.93 µM (active) in assay [9]; 39.3 µM (active) and 31.2 µM (active) in assay [7]. Besides, the outcome in assay [5], in assay [6] and in assay [10] was “inactive” throughout.

Turning to `COc1cc(C2Oc3c(OC)cc(/C=C/C(=O)OC[C@H]4O[C@@H](OC(C)(C)C(=O)O)[C@H](O)[C@@H](O)[C@@H]4O)cc3C2CO)ccc1O` (stereo not given in full), the activity in assay [1] was -69.3%; in assay [3] it was -0.56%; in assay [4] it was -7.93%. Besides, the activity change, negative = inhibition in assay [2] is -2.88% [at 19.1 µM].

As for `CC(CCC1C(C(=O)O)=CC(=O)CC1(C)C)O[C@@H]1O[C@H](CO)[C@@H](O)[C@H](O)[C@H]1O` (stereo not given in full), the figures for the activity in [1], in assay [3] and in [4] were -82.7%, -5.15% and -4.16%, respectively. Moreover, the activity change, negative = inhibition in assay [2] was -6.33%.

Regarding `CC1(C)O[C@@]2(C)CC[C@@H]1C[C@@H]2OC1OC(CO)C(O)C(O)C1O` (stereo not given in full), the activity in assay [1] is -67.5%; in assay [3] it was 4.92%; in [4], 0.858%. Further, the activity change, negative = inhibition in [2] stood at 2.82%.

For the compound `CC1CC(O)C2(C)C(C(=O)O)=CCCC2C1(C)CCc1ccoc1` (stereo not given), the results for the activity in [1], in assay [3] and in [4] were -89.3%, 2.05% and 2.03%, respectively. Besides, in [2], the activity change, negative = inhibition turned out to be 2.37%.

For `C=C1C(O[C@@H]2O[C@H](CO)[C@@H](O)[C@H](O)[C@@H]2O)CC2C(C)(C)C(O)CCC2(C)C1CC/C(C)=C\CO` (stereo not given in full), the results for the activity in assay [1], in assay [3] and in assay [4] were -63.2%, 3.48% and 0.548%, respectively. Also, in [2], the activity change, negative = inhibition turned out to be 0% [at 29.8 µM].

As to `CC(=O)NCCCCn1c2c(c3ccccc31)C(=O)NCC2`, the figures for the activity in assay [1], in assay [3] and in assay [4] were -9.83%, -4.05% and -4.46%, respectively. For the same compound, the activity change, negative = inhibition in assay [2] is -8.34%.

Take `CC1(CO)CC[C@]2(C(=O)O[C@@H]3O[C@H](CO)[C@@H](O)[C@H](O)[C@H]3O)CC[C@]3(C)C(=CCC4[C@@]5(C)C[C@H](O)[C@H](O[C@@H]6OC[C@@H](O)[C@H](O)[C@H]6O)[C@@](C)(CO)C5CC[C@]43C)C2C1` (stereo not given in full): the activity in [1] was -56.9%; in [3], 2.23%; in assay [4], 2.01%. Moreover, the activity change, negative = inhibition in assay [2] was determined as 0.83% [at 19.1 µM].

For the compound `CC(C)(O)C1CC=C(C(=O)OCC2OC(Oc3c(O)cc(C(=O)O)cc3O)C(O)C(O)C2O)CC1` (stereo not given), the results for the activity in [1], in assay [3] and in assay [4] were -71.8%, -2.85% and -2.18%, respectively. Besides, the activity change, negative = inhibition in assay [2] is -3.66% [at 29.8 µM].

Turning to `CC1(C)CC[C@]2(C(=O)O[C@@H]3O[C@H](CO)[C@@H](O)[C@H](O)[C@H]3O)CC[C@]3(C)C(=CCC4[C@@]5(C)C[C@@H](O)[C@H](O)[C@@](C)(CO)C5CC[C@]43C)C2C1` (stereo not given in full), the activity is -71.4% in assay [1], -8.27% in assay [3] and -4.38% in assay [4]. Also, the activity change, negative = inhibition in assay [2] is -8.61% [at 19.1 µM].

`O=C(O)c1cc(O)c2cccc(O)c2c1O[C@@H]1O[C@H](CO)[C@@H](O)[C@H](O)[C@H]1O`: the activity is -4.06% in [1], -68.8% in assay [3] and -8.77% in assay [4]. Besides, the Potency in [2] was 29.8 µM (active).

Regarding `Cc1[nH]cnc1C1CCN(c2nc3cccc4c3n2CCC4=O)CC1`, the activity was 1.4% in assay [1], -9.9% in [3] and 1.15% in [4]. Moreover, the activity change, negative = inhibition in assay [2] turned out to be 0.0241%.

On to `C/C=C(\C)C(=O)O[C@H]1[C@@H](O[C@]2(COC(=O)CC(C)C)O[C@H](COC(=O)C(C)C)[C@@H](OC(C)=O)[C@@H]2O)O[C@H](COC(C)=O)[C@@H](O)[C@@H]1O`, for which the activity in assay [1] is -75.6%; in assay [3], 2.56%; in assay [4], -1.49%. Besides, the activity change, negative = inhibition in assay [2] was found to be 0% [at 19.1 µM].

On to `CC(Cc1ccc(O)c(O)c1)C(C)Cc1ccc(O)c(O)c1` (stereo not given), for which the Potency is 31.4 µM (active) in assay [9] and 55.5 µM (active) in [7]. Moreover, the outcome in assay [5] and in assay [6] was “inactive” throughout.
